DT40 TDP1 CPT = growth inhibition of DT40 Tdp1-/-;hTDP1 cells with camptothecin (screen for TDP1 inhibitors) | chicken DT40 Tdp1-/-;hTDP1 cells + 20 nM CPT, ATP luminescence, 48 h | Potency, µM (series often up to 46.2 µM), actives largely listed as inhibitors | 420,000 compounds, 12% hits | AID 686979; note: nearly all actives have a fitted effect of over 55% in size
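Chicken DT40 Tdp1-/- cells stably complemented with human TDP1 were seeded at 400 cells/well in medium containing 20 nM camptothecin, exposed to pin-transferred compounds, and grown at 37 °C for at least 48 hr. Viability was read as ATP luminescence.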
IL1B secr inh = inflammasome signaling inhibition, IL-1 beta readout; THP-1 LPS/ATP IL-1B secretion, AlphaLISA, 16 h; stronger effect = lower value; activity change, % at 57.5 µM; 360,000 compounds, 4.7% hits; AID 743279; in the data active = activity change below about -50%; inconclusive = mostly about -30% to -49%
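THP-1 cells pretreated 1 hr with compounds (up to 57.5 uM final), then stimulated with LPS (250 ng/mL final) plus ATP (1.25 mM final); secreted IL-1B measured by AlphaLISA after 16 hr, decreased signal indicating inhibition.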
DT40 TDP1 no CPT = qHTS for Inhibitors of human tyrosyl-DNA phosphodiesterase 1 (TDP1): qHTS in cells in absence of CPT | DT40 Tdp1-/- hTDP1 cells, no CPT, ATP luminescence, 48 h | Potency, µM (highest dose often 46.2 µM), actives largely listed as inhibitors | 420,000 compounds, 15% hits | AID 686978, 2013; note: nearly all actives have a fitted effect of over 55% in size
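Camptothecin absent (DMSO only). Human TDP1-complemented DT40 knockout cells, 400 cells/well, 37 °C for minimum 48 hr; ATP measured via CellTiter-Glo, 30 min dark incubation, luminescence.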
HT1080-NT tox = kills 2HG-producing HT-1080-NT fibrosarcoma cells; HT-1080-NT fibrosarcoma viability, CellTiter-Glo ATP luminescence, 48 h; Potency, µM (series often up to 46.1 µM), usual class: cytotoxic; 360,000 compounds, 1.6% hits;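 note: NT is the 2HG producing partner of a matched IDH1 knockdown line; nearly all actives have a fitted effect of over 55% in size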
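Compounds were tested in concentration-response format on HT-1080-NT cells for 48 hours at 37 degrees C. Cell viability came from CellTiter-Glo luminescence; curves were classified by r2, response magnitude and activity.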
HT1080 IDH1KD tx = kills HT-1080 cells with IDH1 knockdown | HT-1080 IDH1 knockdown viability, ATP luminescence, 48 h | Potency, µM (series often up to 46.1 µM), most hits filed as cytotoxic | 360,000 compounds, 2% hits
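IDH1KD HT-1080 cells, 750/well, RPMI + 5% FBS; compound pinned after 2 h settling; 48 h, 37 °C; CellTiter-Glo luminescence; % activity normalised to DMSO and no-cell wells; curves fitted, classed by r2 and efficacy.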
Each line names hits and unclear results; the compound was inactive in the other large screens. This is a sample that favours compounds with a hit; in the whole collection about 19% have one here. Unless noted, calls come from the whole dose curve; as a rule, active = well fitted curve in the direction sought with a large enough effect; inconclusive = small, poorly fitted or top-dose-only effect, or another doubt; inactive = no such curve, though single readings can be large; an effect the other way counts as inactive or inconclusive.

O=C(c1ccc(F)cc1)c1cn(Cc2ccccc2F)c2cc3c(cc2c1=O)OCCO3	DT40 TDP1 CPT inconclusive, DT40 TDP1 no CPT 21µM (no result: IL1B secr inh, HT1080-NT tox, HT1080 IDH1KD tx)
Cc1ccccc1NC(=S)NNc1ncc(C(F)(F)F)cc1Cl	none
Cc1nc2ncnn2c(C)c1CCC(=O)N1CC(C)CC(C)C1 (centres undefined)	none
Cc1cccc(OCC(=O)N/N=C/c2cc([N+](=O)[O-])ccc2N2CCOCC2)c1	DT40 TDP1 CPT 21µM, DT40 TDP1 no CPT 18µM
COCCNC(=O)C1(C)CCN(Cc2ccc(C(C)C)cc2)C1 (centres undefined)	DT40 TDP1 CPT inconclusive, DT40 TDP1 no CPT 21µM
Cc1noc(C)c1COC(=O)CCc1nc2ccccc2s1	none
CC(C)C(=O)Nc1nc2cc3c(cc2s1)OCO3	DT40 TDP1 CPT 5.2µM, DT40 TDP1 no CPT 4.6µM
CCCC(c1nnnn1Cc1ccc(OC)cc1)N1CCN(c2ccccc2)CC1 (centres undefined)	DT40 TDP1 CPT inconclusive, DT40 TDP1 no CPT 23µM
Cc1ccc(NC(=O)CN2C(=O)NC3(CCCc4ccccc43)C2=O)c(C)c1 (centres undefined)	DT40 TDP1 CPT inconclusive, DT40 TDP1 no CPT inconclusive
Cc1cc(NC(=O)Cc2ccccc2)c2ccccc2n1	DT40 TDP1 CPT 5.17µM, DT40 TDP1 no CPT 2.59µM, HT1080-NT tox inconclusive
O=C(O)C1C2CCC(O2)C1C(=O)Nc1ccc(OC(F)F)cc1 (centres undefined)	none
COC(=O)c1cc(OC)c(OC)cc1NC(=O)c1c(-c2ccccc2Cl)noc1C	DT40 TDP1 CPT 18µM, DT40 TDP1 no CPT 13µM
CN(C)CCCNC(=O)C[C@H]1C[C@H](C(=O)N2CCCCC2)[C@@]2(C)c3[nH]c4cc(-c5ccco5)ccc4c3CCN2C1=O	DT40 TDP1 CPT inconclusive, DT40 TDP1 no CPT inconclusive, HT1080-NT tox inconclusive
O=C(CCNC(=O)N1CC(=O)Nc2ccccc21)NCc1ccccc1Cl	DT40 TDP1 CPT inconclusive, DT40 TDP1 no CPT 13µM
O=C(OCc1cccc([N+](=O)[O-])c1)c1cccnc1Cl	none
CN(C)S(=O)(=O)c1ccc(S(=O)(=O)N2CCCC(C(=O)NC3CC3)C2)cc1 (centres undefined)	DT40 TDP1 no CPT inconclusive
O=C(O)c1cccc2c1C(=O)c1ccc(-c3ccc(F)cc3F)cc1S2(=O)=O	none
Cc1ccc2[nH]c(=O)c(CN(CC3CCCO3)C(=S)NCc3ccco3)cc2c1 (centres undefined)	DT40 TDP1 CPT inconclusive, IL1B secr inh inconclusive, DT40 TDP1 no CPT 21µM
Cc1ccc(NS(=O)(=O)c2cc(OCC(N)=O)c(C)cc2Cl)cc1C	DT40 TDP1 CPT 20µM, DT40 TDP1 no CPT inconclusive
O=C(Nc1cccc(S(=O)(=O)N2CCCCC2)c1)c1ccc(S(=O)(=O)C(F)F)cc1	DT40 TDP1 CPT inconclusive, IL1B secr inh -82, DT40 TDP1 no CPT inconclusive
O=C(O)c1ccc(CNC(=O)C2CCCN2C(=O)OCc2ccccc2)cc1 (centres undefined)	HT1080-NT tox inconclusive
Cc1ccc(NC(=S)NC2CCN(Cc3ccccc3)CC2)cc1	DT40 TDP1 CPT inconclusive, DT40 TDP1 no CPT inconclusive
O=C(CC1C(=O)NCCN1Cc1cccc(F)c1)NC1CCC1 (centres undefined)	IL1B secr inh -61
N#C/C(=C/C1=C(N2CCOCC2)C(=C/c2ccc(Cl)cc2)/CC1)C(=O)Nc1ccccc1F	DT40 TDP1 CPT inconclusive, DT40 TDP1 no CPT inconclusive
O=C(Nc1ccccc1)c1cccc(=O)o1	none
CC(C)(C)c1ccc(S(=O)(=O)NCCc2ccncc2)cc1	DT40 TDP1 CPT inconclusive, DT40 TDP1 no CPT 16µM
CCn1c(SCC(=O)Nc2nccs2)nnc1-c1ccccn1	none
O=C(c1ccc(C(F)(F)F)cc1)N(Cc1cc2ccc(F)cc2nc1N1CCOCC1)C1CC1	DT40 TDP1 no CPT inconclusive (no result: IL1B secr inh, HT1080-NT tox, HT1080 IDH1KD tx)
N=c1sccn1CC(=O)Nc1cc(S(=O)(=O)N2CCCCC2)ccc1Cl	none
Cc1cccc(NC(=O)CSCC(=O)N(C)Cc2ccc(Cl)c(Cl)c2)c1	DT40 TDP1 CPT inconclusive
